In PubChem BioAssay AID504697 (The Scripps Research Institute Molecular Screening Center, 2011) one finds EC50 data, which are given here for 37 compounds.

Values without a mark were called inactive. The source made the active and inactive calls.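 The calls were made as follows: active = EC50 at or below 10 µM; inactive = EC50 above 10 µM.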 Some results are limits rather than exact numbers.

The nature of this experiment: compound autofluorescence in calcium buffer – biochemical, fluorescence, no RTF in test wells, artefact control for cardiac thin filament activator project, dose response (AID 504697).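 Also: emission near 535 nm under roughly 485 nm excitation as for IANBD.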 Particulars: compound-only fluorescence in RTF assay buffer with Ca2+ (no RTF in test wells), artifact counterscreen. In general terms: A counterscreen serves to expose hits that act by an unwanted route or on another target.
As a reminder, the EC50 is the concentration needed to bring the measured effect to its halfway point. `COC(=O)c1ccc(S(=O)(=O)N2CCC(O)CC2)n1C`: the EC50 is > 71.4 µM.

On to `CCN(CC)c1ccc(/C=c2\sc3nnc(-c4ccccc4Cl)n3c2=O)cc1`, for which the EC50 was 0.644 µM (active). As for `CC(=O)N1CCc2c(sc(NC(=O)C3CCCN3S(=O)(=O)c3cccs3)c2C(N)=O)C1` (configuration not stated), the figure is 42.6 µM; as for `COc1ccc(N=C2NC(=O)S/C2=C\c2ccc(N(C)C)cc2)cc1`, 5.67 µM (active). For the compound `COc1ccc2ccccc2c1C(O)c1nccn1C` (configuration not stated), the EC50 was 10.7 µM. Turning to `O=[N+]([O-])c1ccc(/C=C/C2=NN(c3ccccc3)C(c3ccco3)C2)cc1` (configuration not stated), the EC50 was 1.04 µM (active). In the case of `COc1ccc(NC(=O)/C(C#N)=C\c2ccc(N3CCOCC3)o2)cc1`, the concentration for a half-maximal effect (EC50) is 3.63 µM (active). As for `S=C(Nc1ccc(N2CCOCC2)cc1)Nc1ccc2nc(-c3ccco3)c(-c3ccco3)nc2c1`, the EC50 was 11.4 µM.

For the compound `CC1CN(c2ccc(NS(=O)(=O)c3ccccc3)cc2C(=O)O)CC(C)O1` (configuration not stated), the EC50 is > 71.5 µM.

With `CC1(C)CC(=O)C=C(Nc2ccccc2N)C1`, the EC50 was > 71.5 µM. For `Cc1cc(/C=C2/C(=O)N(C)C(=S)N2C)ccc1N1CCCC1`, the EC50 was 28.8 µM. With `N#C/C(=C\c1c[nH]c2ccccc12)C(=O)Nc1ncc(Cc2ccc(Cl)cc2Cl)s1`, the EC50 is > 71.5 µM. As for `CCN(CC)c1ccc(/C=C2\C(=O)c3ccc(C(=O)O)cc3C2=O)cc1`, the EC50 is 1.04 µM (active). As for `O=C(/C=C/c1nc2ccccc2s1)N1CCCCCC1`, the EC50 is > 71.5 µM.

On to `COc1ccc(C(=O)Nc2cc(C(C)=O)c(/C=C/N(C)C)oc2=O)cc1`, for which the EC50 is 29.5 µM. On to `COc1c(O)cccc1-c1nnn(CCC(=O)OCC(=O)c2ccccc2)n1`, for which the EC50 is > 71.5 µM. Consider `CCOc1ccc2ccccc2c1CNCCN1CCOCC1`, for which the EC50 was > 71.5 µM. As for `CN(C)c1ccc(N=Cc2nc(-c3ccccc3)oc2O)cc1`, the figure is 6.84 µM (active); as for `CCOC(=O)/C(=C\c1c[nH]c2ccccc12)NC(C)=O`, > 71.4 µM. In the case of `COc1cc(CCCN2C(=S)NC[C@@H]2CC2CCCCC2)cc(OC)c1OC`, the EC50 is > 71.5 µM.

`c1ccc2[nH]c3cc4ncnc4cc3nc2c1`: the EC50 was 17.9 µM. With `C=CCn1c(=O)[nH]c2nc3cc(N=CN(C)C)c(C)cc3nc2c1=O`, the EC50 is 4.96 µM (active). With `COc1ccc(-c2nn(-c3ccccc3)cc2/C=N/NC(N)=S)cc1OC` the figure was > 71.5 µM; with `CN(CC(=O)NCc1ccco1)S(=O)(=O)c1cccc2cccnc12`, > 71.5 µM; with `Cc1cccc(/C=N/NC(=O)C(C)Nc2cccc3ccccc23)n1` (configuration not stated), 26.9 µM. Regarding `CC1(C)CCN2CCC(C)(C)c3c(O)ccc1c32`, the concentration giving a half-maximal response (EC50) is 5.84 µM (active).

As to `Cc1ccc(/C=C2\Oc3c(ccc(O)c3CN3CCN(CCO)CC3)C2=O)cc1`, the EC50 is 34.2 µM. For `COc1ccc(C(=O)/C=C/c2cn(CC(O)CN3CCN(C)CC3)c3ccccc23)cc1OC` (configuration not stated), the EC50 is 25.7 µM.

With `CN1CCC2(CC1)C1CN(C)CC=C1C(C#N)=C(N)C2(C#N)C#N` (configuration not stated), the EC50 is 23.5 µM. For the compound `CN(Cc1ccccc1)C(=O)c1[nH]cnc1C(=O)NCc1ccccc1`, the EC50 was > 71.6 µM. With `CCN(CC)c1ccc(/C=C2\SC(N)=NC2=O)cc1` the figure was 30.6 µM; with `CCOC(=O)c1sc2nc(C)nc(SCC(=O)NC3CCS(=O)(=O)C3)c2c1C` (configuration not stated), > 71.5 µM; with `C=CCn1c(C)c(/C=C/c2cc[n+](C)cc2)c2ccccc21`, 4.64 µM (active).

On to `O=C(NC1CCCCC1)c1cccc2c1C(=O)c1ccc(N3CCCC3)cc1S2(=O)=O`, for which the EC50 was > 23.8 µM. For the compound `COC(=O)C(=N/Nc1ccccc1C(=O)OC)/C(C)=N/O`, the EC50 was > 71.5 µM.

Consider `CCn1c(=O)c(C(=O)CN2CCCc3ccccc32)c(N)n(Cc2ccccc2)c1=O`, for which the EC50 was 62.2 µM. With `Cc1ccc(N=Nc2c(O)n(CN3CCOCC3)c3ccccc23)cc1` the figure was > 71.5 µM.
